# Measurements as given in ChEMBL document CHEMBL4513141, “CO-ADD screening of NIH (USA) - Clinical Collection” (2021).
# Potency and affinity values are given separately.
# Experiments:
# Staphylococcus aureus = conditions: Concentration 20 uM; ASSAY_TEST Inhibition of Bacterial Growth; detection method Absorption (OD600); MEDIA CAMHB; plate type 384well; NBS; CORNING #3640; time 18 hr
# Escherichia coli = conditions: Concentration 20 uM; ASSAY_TEST Inhibition of Bacterial Growth; detection method Absorption (OD600); MEDIA CAMHB; plate type 384well; NBS; CORNING #3640; time 18 hr
SMILES,Inhibition (Staphylococcus aureus),Inhibition (Escherichia coli)
CC(C)(C)NCC(O)c1ccc(O)c(CO)c1.CC(C)(C)NCC(O)c1ccc(O)c(CO)c1.O=S(=O)(O)O (stereo unspecified) [ALBUTEROL SULFATE],8.55%,5.03%
Cl.Nc1c2c(nc3ccccc13)CCCC2 [TACRINE HYDROCHLORIDE],10.46%,0.14%
Cc1[nH]cnc1CN1CCc2c(c3ccccc3n2C)C1=O.Cl [ALOSETRON HYDROCHLORIDE],8.61%,9.19%
Cc1cccc(Nc2ccncc2S(=O)(=O)NC(=O)NC(C)C)c1 [TORSEMIDE],4.19%,6.8%
Cl.O=C1[C@H]2CCCC[C@H]2C(=O)N1CCCCN1CCN(c2nsc3ccccc23)CC1,14.1%,0.37%
Cc1onc(-c2ccccc2)c1-c1ccc(S(N)(=O)=O)cc1 [VALDECOXIB],10.74%,4.49%
Cn1ccnc1S [METHIMAZOLE],17.02%,5.86%
CCCC(CCC)C(=O)O [VALPROIC ACID],9.7%,-0.41%
CC(Cc1ccccc1)(NC(=O)CN)c1ccccc1.Cl (stereo unspecified) [REMACEMIDE HYDROCHLORIDE],12.25%,-0.35%
CNCC(O)c1ccc(O)c(O)c1 (stereo unspecified) [RACEPINEPHRINE],9.77%,2.6%
O=C1N[C@H](C(=O)O)CS1 [PROCYSTEINE],10.52%,6.28%
CC1(C)O[C@@H]2C[C@H]3[C@@H]4CCC5=CC(=O)C=C[C@]5(C)[C@@]4(F)[C@@H](O)C[C@]3(C)[C@]2(C(=O)CO)O1 [TRIAMCINOLONE ACETONIDE],7.65%,3.69%
C[C@]12C=CC(=O)C=C1CC[C@@H]1[C@@H]2[C@@H](O)C[C@@]2(C)[C@H]1CC[C@]2(O)C(=O)CO [PREDNISOLONE],7.56%,7.41%
CN1CCN(C2=Nc3ccccc3Oc3ccc(Cl)cc32)CC1.O=C(O)CCC(=O)O [LOXAPINE SUCCINATE],9.14%,4.68%
Cc1cccc(C)c1NC(=O)C(C)N (stereo unspecified) [TOCAINIDE],2.4%,3.98%
CC(=O)OCC(CCn1cnc2cnc(N)nc21)COC(C)=O [FAMCICLOVIR],12.23%,6.38%
Cc1cccc(CCN2CCC(C(=O)c3ccc(NS(C)(=O)=O)cc3)CC2)n1.Cl.Cl,15.03%,-5.54%
CNC(=C[N+](=O)[O-])NCCSCc1ccc(CN(C)C)o1.Cl [RANITIDINE HYDROCHLORIDE],-17.46%,4.52%
COc1cc(C(=O)NS(=O)(=O)c2ccccc2C)ccc1Cc1cn(C)c2ccc(NC(=O)OC3CCCC3)cc12 [ZAFIRLUKAST],36.84%,4.93%
CC(C)c1ccc2oc3nc(N)c(C(=O)O)cc3c(=O)c2c1 [AMLEXANOX],16.12%,0.07%
OCCN1C[C@H](O)[C@@H](O)[C@H](O)[C@H]1CO [MIGLITOL],16.69%,5.82%
CC1CC2C3CCC4=CC(=O)C=CC4(C)[C@@]3(Cl)C(O)CC2(C)C1(O)C(=O)CO (stereo partly specified),12.42%,5.77%
C#C[C@]1(O)CC[C@H]2[C@@H]3CCc4cc(O)ccc4[C@H]3CC[C@@]21C [ETHINYL ESTRADIOL],1.21%,3.7%
CNCCC=C1c2ccccc2CCc2ccccc21.Cl [NORTRIPTYLINE HYDROCHLORIDE],3.19%,4.29%
NCC(=O)CCC(=O)O [AMINOLEVULINIC ACID],8.53%,5.31%
O=C(O)COCCN1CCN([C@H](c2ccccc2)c2ccc(Cl)cc2)CC1 [LEVOCETIRIZINE],11.65%,5.57%
OCc1cc(C(O)CNCCCCCCOCCCCc2ccccc2)ccc1O (stereo unspecified) [SALMETEROL],15.16%,8.33%

SMILES,Inhibition (Staphylococcus aureus),Inhibition (Escherichia coli)
O=C([O-])Cc1ccccc1Nc1c(Cl)cccc1Cl.[Na+] [DICLOFENAC SODIUM],–,7.01%
CC#C[C@]1(O)CC[C@H]2[C@@H]3CCC4=CC(=O)CCC4=C3[C@@H](c3ccc(N(C)C)cc3)C[C@@]21C [MIFEPRISTONE],11.2%,-7.81%
COc1cc2nc(N3CCN(C(=O)C4COc5ccccc5O4)CC3)nc(N)c2cc1OC (stereo unspecified) [DOXAZOSIN],8.23%,5.29%
COc1nc(C)nc(Cl)c1NC1=NCCN1.Cl [MOXONIDINE HYDROCHLORIDE],-14.16%,3.63%
CCN(Cc1ccncc1)C(=O)C(CO)c1ccccc1 (stereo unspecified) [TROPICAMIDE],7.97%,5.49%
Cn1nnc2c(C(N)=O)ncn2c1=O [TEMOZOLOMIDE],8.98%,6.63%
CC(=O)NS(=O)(=O)c1ccc(N)cc1 [SULFACETAMIDE],13.64%,1.92%
CS(=O)(=O)O.Cc1ccc(NC(=O)c2ccc(CN3CCN(C)CC3)cc2)cc1Nc1nccc(-c2cccnc2)n1 [IMATINIB MESYLATE],11.51%,2.87%
COc1cc(C)nc(-n2nc(C)cc2OC)n1 [EPIRIZOLE],7.75%,-0.13%
CCN1CCC[C@H]1CNC(=O)c1cc(S(N)(=O)=O)ccc1OC [LEVOSULPIRIDE],7.78%,3.44%
CC(=O)O[C@H]1C[C@@H]2CC[C@@H]3[C@H](CC[C@@]4(C)[C@H]3C[C@H]([N+]3(C)CCCCC3)[C@@H]4OC(C)=O)[C@@]2(C)C[C@@H]1N1CCCCC1.[Br-] [VECURONIUM BROMIDE],-16.09%,5.67%
CCC(C)(C)C(=O)O[C@H]1C[C@@H](C)C=C2C=C[C@H](C)[C@H](CC[C@@H]3C[C@@H](O)CC(=O)O3)[C@H]21 [SIMVASTATIN],–,6.01%
Nc1nnc(-c2cccc(Cl)c2Cl)c(N)n1 [LAMOTRIGINE],8.71%,4.49%
Cc1ccsc1C(=CCCN1CCC[C@@H](C(=O)O)C1)c1sccc1C.Cl [TIAGABINE HYDROCHLORIDE],12.29%,-1.1%
Cl.O=c1n(CCCN2CCN(c3cccc(Cl)c3)CC2)nc2ccccn12 [TRAZODONE HYDROCHLORIDE],11.44%,0.18%
Cc1nc(=O)c2cc(CN(C)c3ccc(C(=O)N[C@@H](CCC(=O)O)C(=O)O)s3)ccc2[nH]1 [RALTITREXED],9.09%,2.78%
CS(=O)(=O)c1ccc(C2=C(c3ccccc3)C(=O)OC2)cc1 [ROFECOXIB],8.94%,-7.03%
Cl.O=C(NCC1CCCCN1)c1cc(OCC(F)(F)F)ccc1OCC(F)(F)F (stereo unspecified),10.41%,-6.42%
CC(C)[C@H](N)C(=O)OCCOCn1cnc2c(=O)nc(N)[nH]c21.Cl [VALACYCLOVIR HYDROCHLORIDE],12.39%,2.88%
Cc1c(C(=O)NN2CCCCC2)nn(-c2ccc(Cl)cc2Cl)c1-c1ccc(I)cc1,8.26%,1.46%
CN1CCN(C2=Nc3cc(F)ccc3Cc3ccccc32)CC1 [FLUPERLAPINE],14.37%,3.9%
CC1(C)O[C@@H]2C[C@H]3[C@@H]4C[C@H](F)C5=CC(=O)C=C[C@]5(C)[C@@]4(F)[C@@H](O)C[C@]3(C)[C@]2(C(=O)CO)O1 [FLUOCINOLONE ACETONIDE],-31.13%,6.84%
CCc1cc(C(N)=S)ccn1 [ETHIONAMIDE],13.26%,2.06%
CC[C@@]1(O)C(=O)OCc2c1cc1n(c2=O)Cc2cc3c(CN(C)C)c(O)ccc3nc2-1.Cl [TOPOTECAN HYDROCHLORIDE],12.09%,3.87%
CN(C)CCCN1c2ccccc2CCc2ccccc21.Cl [IMIPRAMINE HYDROCHLORIDE],8.95%,-1.44%
Nc1nc2c(ncn2COC(CO)CO)c(=O)[nH]1 [GANCICLOVIR],7.88%,0.63%
COc1cc2nc(N3CCN(C(=O)C4CCCO4)CC3)nc(N)c2cc1OC (stereo unspecified) [TERAZOSIN],8.19%,-0.53%
